Data from PubChem BioAssay AID771 (SRMLSC, 2007).
Screen size: about 3,300 compounds; about 55 (2%) were called active.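 How the source made its calls: active means growth inhibition above 90%, meaning viable cell count by imaging cut by more than 90% versus vehicle controls; inactive means growth inhibition below 90%.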 The list comes from a sample in which actives are over-represented; it also holds similar structures and randomly drawn compounds.

Test: HT29 colon tumor cell growth inhibition, primary screen, imaging, high content imaging, 48 h, CellTiter-Glo (AID 771);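 on condensed nuclei: condensed means Hoechst nuclear area under control median minus 1.5 SD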
Settings: HCS imaging cell count, at 10 µM, stronger effect = higher value; for condensed nuclei: measured here: percent cells with condensed nuclei
[1] = measured here: ATP CellTiter-Glo viability inhibition

| Compound | growth inhibition | growth inhibition [1] [%] | condensed nuclei [%] |
| --- | --- | --- | --- |
| O=C(NCCCn1ccnc1)c1cccnc1 | -11.4% (inactive) | -30.1 | 2.67 |
| CCc1[nH]nc2c1C(c1ccc(Br)s1)C(C#N)=C(N)O2 (centres undefined) | 61% (inactive) | 16.8 | 4.86 |
| Cc1c(O)c(CN2CCCC(C)C2)cc2c3c(c(=O)oc12)CCC3 (centres undefined) | -14.5% (inactive) | -14.7 | 1.69 |
| CCOc1ccc(Cn2c(O)cc(=O)[nH]c2=O)cc1 | -7.52% (inactive) | -20.8 | 1.27 |
| CCOC(=O)Oc1ccc2c(c1)C(C)=CC(C)(C)N2C(=O)OCC | 44.5% (inactive) | 33.4 | 1.63 |
| CCOC(=O)c1[nH]c2ccc(F)cc2c1N=C(C)N(CC)CC | -6.13% (inactive) | -22.6 | 2.07 |
| CCN(CC)CCN1C(=O)C(=O)/C(=C(/O)c2c(C)[nH]c(C(=O)OC)c2C)C1c1ccccc1 (centres undefined) | 29.2% (inactive) | 26.4 | 11 |
| Cc1cccc(OCc2nc(C)cc(=O)[nH]2)c1 | 37.9% (inactive) | 1.04 | 2.19 |
| N=c1c2c(-c3ccccc3)c(-c3ccccc3)n(Cc3ccccc3)c2ncn1CCCn1ccnc1 | 99.7% (active) | 97.2 | 41.1 |
| CCCc1nc(N2CCOCC2)c(C#N)c2c1CCCC2 | 24% (inactive) | 6.89 | 0.7 |
| CCC1CC2(C)NC(=O)c3c(sc4c3CC(C)(C)OC4)N2C1=O (centres undefined) | -1.91% (inactive) | -5.72 | 0.79 |
| COC(=O)CN(c1nc(C)c(Br)c(OC)n1)S(=O)(=O)c1ccc(C)cc1 | 28.7% (inactive) | 6.19 | 1.9 |
| c1cncc(-c2nnc3sc(-c4ccco4)nn23)c1 | 28% (inactive) | 26.6 | 21.4 |
| Cc1ccc2[nH]c3c(N4CCN(Cc5ccccc5)CC4)ncnc3c2c1 | 16% (inactive) | -1.83 | 2.02 |
| CCCCOc1ccc(C)cc1CN(CCO)CCO | -4.82% (inactive) | 1.6 | 1.37 |
| CCCc1[nH]nc2c1C(c1cccc(OC)c1)C(C#N)=C(N)O2 (centres undefined) | 55.3% (inactive) | 9.76 | 16.6 |
| CCN(CC)c1ccc2cc(C(=O)Nc3ccccn3)c(=O)oc2c1 | -58.4% (inactive) | -2.93 | 2.18 |
| CCOC(=O)NC(Nc1sc2c(c1C(=O)OC)CCN(C)C2)(C(F)(F)F)C(F)(F)F | -25.9% (inactive) | 15.4 | 2.15 |
| COC(=O)c1[nH]c2cc(OC)ccc2c1NC(=O)CN1CCN(c2cccc(C)c2)C(C)C1 (centres undefined) | 92.4% (active) | 75.4 | 8.77 |
| Cc1ccc2[nH]c3c(NCCN4CCOCC4)ncnc3c2c1 | 45.8% (inactive) | 24.8 | 3.45 |
| N#CC12CCCCC1CC1CCCCC1(C#N)N2Cc1cccnc1 (centres undefined) | 20.9% (inactive) | -2.93 | 2.55 |

| Compound | growth inhibition | growth inhibition [1] [%] | condensed nuclei [%] |
| --- | --- | --- | --- |
| Brc1ccc2c(c1)CNc1c(ncnc1N1CCOCC1)O2 | 45.1% (inactive) | 12.2 | 0.48 |
| CCc1ccc(NC(=O)CSC2=C(C#N)C(c3ccco3)C3=C(CCCC3=O)N2)cc1 (centres undefined) | 86.5% (inactive) | 58.1 | 11.8 |
| CC1=C(C(=O)Nc2ccccc2)C(c2ccncc2)C(C#N)=C(SCC(=O)NC(C)C)N1 (centres undefined) | 38.7% (inactive) | 0.29 | 1.77 |
| COC(=O)c1[nH]c(C)c(/C(O)=C2\C(=O)C(=O)N(CCN3CCOCC3)C2c2ccccc2OC)c1C (centres undefined) | 15.6% (inactive) | 7.04 | 1.6 |
| C/C(=N/n1cnnc1)c1cccnc1 | -50.9% (inactive) | -4.47 | 2.16 |
| Cc1ccc2[nH]c3c(N4CCN(Cc5ccc6c(c5)OCO6)CC4)ncnc3c2c1 | 94.2% (active) | 91.8 | 25.3 |
| N#Cc1ccc(-c2ccc(OCC(O)Cn3nnc4ccccc43)cc2)cc1 (centres undefined) | 10.4% (inactive) | -1.94 | 1.87 |
| C=CCOC(=O)C1=C(C)NC(SCC(=O)N(CC)CC)=C(C#N)C1c1ccccc1 (centres undefined) | 54.1% (inactive) | 3.16 | 4.29 |
| Cc1ccc(-c2nn(C)c(=O)c3ccccc23)cc1CNC(=O)CSc1nc2ccccc2o1 | -7.38% (inactive) | -4.16 | 1 |
| N#CC1=C(SCC(=O)c2ccccc2)NC2=C(C(=O)CCC2)C1c1ccco1 (centres undefined) | 94.2% (active) | 71.1 | 25.7 |
| CNCCC(Oc1ccc(C(F)(F)F)cc1)c1ccccc1 (centres undefined) | 98.6% (active) | – | 23.4 |
| Cc1ccc2[nH]c3c(N4CCCCCC4)ncnc3c2c1 | 96.6% (active) | 93 | 38.1 |
| Cc1cccc(OCC(=O)N2CCC(N3CCOCC3)CC2)c1 | -31.7% (inactive) | -31.1 | 0.89 |
| CN(C)CCCN1c2ccccc2Sc2ccc(C(F)(F)F)cc21 | 93.8% (active) | – | 30.8 |
| CCOc1ccc(C2/C(=C(/O)c3ccc(F)cc3)C(=O)C(=O)N2CCCN(C)C)cc1 (centres undefined) | 28.1% (inactive) | -5.46 | 5.22 |
| CN1CCN(Cc2c(O)c(Cl)cc3c(-c4ccccc4)cc(=O)oc23)CC1 | 8.72% (inactive) | -6.84 | 1.6 |
| Cc1[nH]c2ccc3c(ncn3CCC#N)c2c1C | 3.78% (inactive) | 2.93 | 1.79 |
| CCCCOC(=O)CSC1=C(C#N)C(c2ccc3c(c2)OCO3)CC(=O)N1 (centres undefined) | -15.7% (inactive) | -8.71 | 2.23 |
| COc1ccccc1Nc1ncnc2c1cnn2-c1cccc(C)c1 | 30.4% (inactive) | -0.29 | 2.98 |
| Fc1ccc2[nH]c3c(N4CCSCC4)ncnc3c2c1 | 38.7% (inactive) | 37.9 | 4.52 |
| COc1ccccc1-n1c(=O)c2c3c(sc2n2c(SC(C)C)nnc12)CCC3 | -4.74% (inactive) | -1.5 | 3.08 |
